These results are taken from article PMC11006913.

Residue numbers refer to the chain shown, from its start.

Common to all, as to test: PBM; 200 nM protein, PBS
Holding throughout (settings): dsDNA, one strand shown

The target of assay [1] is T1, VENTX (Homo sapiens, UniProt O95231 78-163, R121Q).
T1 sequence: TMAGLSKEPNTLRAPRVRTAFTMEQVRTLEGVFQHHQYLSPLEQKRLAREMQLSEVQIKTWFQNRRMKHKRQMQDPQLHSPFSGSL

Assay [2] deals with T2, VENTX (Homo sapiens, UniProt O95231 78-163).
T2 sequence: T1 sequence with Q44R

Assay [3] has as its target T3, VENTX (Homo sapiens, UniProt O95231 78-163, Y115F).
T3 sequence: T1 sequence with Y38F, Q44R

Assay [4] addresses VAX1 (Homo sapiens, UniProt Q5SQQ9 86-172).
Assay [5] concerns the target VAX1 (Homo sapiens, UniProt Q5SQQ9 86-172, T142I).
The target of assay [6] is VAX1 (Homo sapiens, UniProt Q5SQQ9 86-172, K157R).
Assay [7] has as its target T4, PAX4 (Homo sapiens, UniProt O43316 9-242).
T4 sequence: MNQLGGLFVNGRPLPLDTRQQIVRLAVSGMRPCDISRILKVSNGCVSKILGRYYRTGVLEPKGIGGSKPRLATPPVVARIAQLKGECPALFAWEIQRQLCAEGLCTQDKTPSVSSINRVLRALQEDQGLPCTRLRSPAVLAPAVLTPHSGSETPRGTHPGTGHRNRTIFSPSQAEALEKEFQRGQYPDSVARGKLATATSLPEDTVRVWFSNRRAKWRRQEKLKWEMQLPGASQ

For assay [8], the target named is HOXB9 (Homo sapiens, UniProt P17482 171-250, T197M).
Assay [9] concerns the target HOXC9 (Homo sapiens, UniProt P31274 178-260, K195R).
Assay [10] addresses HOXA7 (Homo sapiens, UniProt P31268 116-202).
Assay [11] has as its target HOXC10 (Homo sapiens, UniProt Q9NYD6 254-340).
The target in assay [12] is T5, PAX4 (Homo sapiens, UniProt O43316 9-242, R200K).
T5 sequence: T4 sequence with R192K

In assay [13] the target is HOXB6 (Homo sapiens, UniProt P17509 132-218, K202E).
In assay [14] the target is HOXB9 (Homo sapiens, UniProt P17482 171-250).
Another assay addresses HOXB4 (Homo sapiens, UniProt P17483 148-234, V174I).
Assay [15] deals with HOXC9 (Homo sapiens, UniProt P31274 178-260).
Assay [16] addresses HOXC9 (Homo sapiens, UniProt P31274 178-260, R193K).
Assay [17] addresses HOXC10 (Homo sapiens, UniProt Q9NYD6 254-340, K271E).
In assay [18] the target is HOXB9 (Homo sapiens, UniProt P17482 171-250, R186Q).
The target in assay [19] is HOXC9 (Homo sapiens, UniProt P31274 178-260, R222W).
In assay [20] the target is HOXA7 (Homo sapiens, UniProt P31268 116-202, W177C).
Assay [21] concerns the target HOXB6 (Homo sapiens, UniProt P17509 132-218).
Assay [22] deals with HOXA4 (Homo sapiens, UniProt Q00056 201-287).
For assay [23], the target named is HOXA4 (Homo sapiens, UniProt Q00056 201-287, W262R).
Assay [24] addresses HOXA2 (Homo sapiens, UniProt O43364 129-215, R185T).
Assay [25] has as its target HOXA4 (Homo sapiens, UniProt Q00056 201-287, R217L).
Another assay deals with PITX2 (Homo sapiens, UniProt Q99697 72-157).
The target in assay [26] is HOXA2 (Homo sapiens, UniProt O43364 129-215, R185K).
In assay [27] the target is HOXA2 (Homo sapiens, UniProt O43364 129-215, Y150S).
Assay [28] addresses HOXA4 (Homo sapiens, UniProt Q00056 201-287, W262F).
Assay [29] concerns the target HOXA2 (Homo sapiens, UniProt O43364 129-215).

Sequence of HOXC9 (Homo sapiens, UniProt P31274 178-260) (P31274 178-260): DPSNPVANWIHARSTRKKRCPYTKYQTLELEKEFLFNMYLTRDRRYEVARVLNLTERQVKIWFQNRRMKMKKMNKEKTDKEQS
Sequence of HOXC9 (Homo sapiens, UniProt P31274 178-260, K195R) (P31274 178-260 K195R): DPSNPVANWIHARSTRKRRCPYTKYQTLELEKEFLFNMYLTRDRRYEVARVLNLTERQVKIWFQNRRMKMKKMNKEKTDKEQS
Sequence of HOXC9 (Homo sapiens, UniProt P31274 178-260, R222W) (P31274 178-260 R222W): as the sequence (P31274 178-260) above, with R45W counted along it
Sequence of HOXC9 (Homo sapiens, UniProt P31274 178-260, R193K) (P31274 178-260 R193K): as the sequence (P31274 178-260) above, with R16K counted along it
Sequence of HOXB9 (Homo sapiens, UniProt P17482 171-250, T197M) (P17482 171-250 T197M): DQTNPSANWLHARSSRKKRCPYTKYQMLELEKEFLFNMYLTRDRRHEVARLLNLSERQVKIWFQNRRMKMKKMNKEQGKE
Sequence of HOXA4 (Homo sapiens, UniProt Q00056 201-287) (Q00056 201-287): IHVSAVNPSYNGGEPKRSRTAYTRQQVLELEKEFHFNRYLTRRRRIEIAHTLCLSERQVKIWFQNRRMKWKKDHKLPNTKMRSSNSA
Sequence of HOXA4 (Homo sapiens, UniProt Q00056 201-287, R217L) (Q00056 201-287 R217L): as the sequence (Q00056 201-287) above, with R17L counted along it
Sequence of HOXA4 (Homo sapiens, UniProt Q00056 201-287, W262R) (Q00056 201-287 W262R): as the sequence (Q00056 201-287) above, with W62R counted along it
Sequence of HOXB9 (Homo sapiens, UniProt P17482 171-250, R186Q) (P17482 171-250 R186Q): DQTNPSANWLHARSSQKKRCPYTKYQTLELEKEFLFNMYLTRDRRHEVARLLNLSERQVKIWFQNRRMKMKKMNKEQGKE
Sequence of HOXC10 (Homo sapiens, UniProt Q9NYD6 254-340) (Q9NYD6 254-340): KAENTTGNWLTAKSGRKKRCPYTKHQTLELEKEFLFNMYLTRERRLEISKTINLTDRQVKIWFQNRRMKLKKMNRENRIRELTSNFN
Sequence of HOXB9 (Homo sapiens, UniProt P17482 171-250) (P17482 171-250): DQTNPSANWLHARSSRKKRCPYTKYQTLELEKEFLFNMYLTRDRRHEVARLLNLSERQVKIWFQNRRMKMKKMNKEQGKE
Sequence of HOXC10 (Homo sapiens, UniProt Q9NYD6 254-340, K271E) (Q9NYD6 254-340 K271E): as the sequence (Q9NYD6 254-340) above, with K18E counted along it
Sequence of HOXA4 (Homo sapiens, UniProt Q00056 201-287, W262F) (Q00056 201-287 W262F): as the sequence (Q00056 201-287) above, with W62F counted along it
Sequence of VAX1 (Homo sapiens, UniProt Q5SQQ9 86-172, T142I) (Q5SQQ9 86-172 T142I): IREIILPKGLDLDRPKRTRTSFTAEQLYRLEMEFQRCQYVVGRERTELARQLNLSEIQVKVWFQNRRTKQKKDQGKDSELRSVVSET
Sequence of HOXB6 (Homo sapiens, UniProt P17509 132-218, K202E) (P17509 132-218 K202E): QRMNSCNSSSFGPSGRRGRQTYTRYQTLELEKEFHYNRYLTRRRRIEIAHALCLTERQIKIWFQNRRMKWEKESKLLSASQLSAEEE
Sequence of HOXA2 (Homo sapiens, UniProt O43364 129-215, R185K) (O43364 129-215 R185K): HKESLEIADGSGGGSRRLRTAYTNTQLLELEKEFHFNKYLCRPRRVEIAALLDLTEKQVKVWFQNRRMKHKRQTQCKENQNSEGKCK
Sequence of VAX1 (Homo sapiens, UniProt Q5SQQ9 86-172) (Q5SQQ9 86-172): as the sequence (Q5SQQ9 86-172 T142I) above, with I57T counted along it
Sequence of VAX1 (Homo sapiens, UniProt Q5SQQ9 86-172, K157R) (Q5SQQ9 86-172 K157R): as the sequence (Q5SQQ9 86-172 T142I) above, with I57T, K72R counted along it
Sequence of HOXB6 (Homo sapiens, UniProt P17509 132-218) (P17509 132-218): as the sequence (P17509 132-218 K202E) above, with E71K counted along it
Sequence of HOXA7 (Homo sapiens, UniProt P31268 116-202, W177C) (P31268 116-202 W177C): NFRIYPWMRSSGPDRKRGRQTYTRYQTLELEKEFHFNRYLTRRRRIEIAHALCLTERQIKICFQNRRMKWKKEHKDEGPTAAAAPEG
Sequence of HOXA2 (Homo sapiens, UniProt O43364 129-215, R185T) (O43364 129-215 R185T): as the sequence (O43364 129-215 R185K) above, with K57T counted along it
Sequence of HOXA2 (Homo sapiens, UniProt O43364 129-215, Y150S) (O43364 129-215 Y150S): as the sequence (O43364 129-215 R185K) above, with Y22S, K57R counted along it
Sequence of HOXA2 (Homo sapiens, UniProt O43364 129-215) (O43364 129-215): as the sequence (O43364 129-215 R185K) above, with K57R counted along it
Sequence of HOXA7 (Homo sapiens, UniProt P31268 116-202) (P31268 116-202): as the sequence (P31268 116-202 W177C) above, with C62W counted along it
Sequence of HOXB4 (P17483 148-234 V174I): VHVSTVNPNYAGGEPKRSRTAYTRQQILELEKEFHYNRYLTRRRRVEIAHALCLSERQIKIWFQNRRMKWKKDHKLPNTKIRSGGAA

Regarding CCCATTAG, the binding signal with VENTX [1] is 12.1 upbm affinity estimate (log intensity, higher = more binding, comparable within an allelic series); with VENTX [2], 13 upbm affinity estimate (log intensity, higher = more binding, comparable within an allelic series); with VENTX [3] it was 11.9 upbm affinity estimate (log intensity, higher = more binding, comparable within an allelic series); in the assay with VAX1 [4], 12.6 upbm affinity estimate (log intensity, higher = more binding, comparable within an allelic series); with VAX1 [5], 12 upbm affinity estimate (log intensity, higher = more binding, comparable within an allelic series); in the assay with VAX1 [6] it was 12.3 upbm affinity estimate (log intensity, higher = more binding, comparable within an allelic series).
As to ACCGTTTA, the binding signal was 10.1 upbm affinity estimate (log intensity, higher = more binding, comparable within an allelic series) in the assay with VENTX [1]; 10.1 upbm affinity estimate (log intensity, higher = more binding, comparable within an allelic series) with VENTX [3]; 10.4 upbm affinity estimate (log intensity, higher = more binding, comparable within an allelic series) with PAX4 [7].
Regarding CATTAATA, the binding signal was 10.2 upbm affinity estimate (log intensity, higher = more binding, comparable within an allelic series) in the assay with HOXB9 [8]; 12.7 upbm affinity estimate (log intensity, higher = more binding, comparable within an allelic series) with HOXC9 [9]; 11.5 upbm affinity estimate (log intensity, higher = more binding, comparable within an allelic series) in the assay with HOXA7 [10]; 12.2 upbm affinity estimate (log intensity, higher = more binding, comparable within an allelic series) in the assay with HOXC10 [11]; 11.6 upbm affinity estimate (log intensity, higher = more binding, comparable within an allelic series) with PAX4 [12]; 10.1 upbm affinity estimate (log intensity, higher = more binding, comparable within an allelic series) with HOXB6 [13]. For the same sequence, the binding signal is 12 upbm affinity estimate (log intensity, higher = more binding, comparable within an allelic series) in the assay with HOXB9 [14]; 13.6 upbm affinity estimate (log intensity, higher = more binding, comparable within an allelic series) with HOXB4; 12.6 upbm affinity estimate (log intensity, higher = more binding, comparable within an allelic series) in the assay with HOXC9 [15]; 12.6 upbm affinity estimate (log intensity, higher = more binding, comparable within an allelic series) in the assay with HOXC9 [16]; 11.9 upbm affinity estimate (log intensity, higher = more binding, comparable within an allelic series) with HOXC10 [17]; 11.7 upbm affinity estimate (log intensity, higher = more binding, comparable within an allelic series) with HOXB9 [18]. The binding signal with HOXC9 [19] was 11.1 upbm affinity estimate (log intensity, higher = more binding, comparable within an allelic series); with HOXA7 [20] it was 9 upbm affinity estimate (log intensity, higher = more binding, comparable within an allelic series); in the assay with HOXB6 [21] it was 11.9 upbm affinity estimate (log intensity, higher = more binding, comparable within an allelic series).
For the sequence AGTTATCC, the binding signal with VENTX [1] is 9.65 upbm affinity estimate (log intensity, higher = more binding, comparable within an allelic series); with VENTX [2] it was 10.1 upbm affinity estimate (log intensity, higher = more binding, comparable within an allelic series); in the assay with HOXA4 [22], 11.1 upbm affinity estimate (log intensity, higher = more binding, comparable within an allelic series).
On to ATTAACGA, for which the binding signal with HOXB9 [8] is 10 upbm affinity estimate (log intensity, higher = more binding, comparable within an allelic series); in the assay with HOXA4 [23] it was 10.6 upbm affinity estimate (log intensity, higher = more binding, comparable within an allelic series); in the assay with HOXC9 [9], 12.6 upbm affinity estimate (log intensity, higher = more binding, comparable within an allelic series); in the assay with HOXC10 [11], 12.2 upbm affinity estimate (log intensity, higher = more binding, comparable within an allelic series); with VENTX [3], 11.5 upbm affinity estimate (log intensity, higher = more binding, comparable within an allelic series); with HOXA2 [24], 12.4 upbm affinity estimate (log intensity, higher = more binding, comparable within an allelic series). Further, the binding signal with HOXA4 [25] is 12 upbm affinity estimate (log intensity, higher = more binding, comparable within an allelic series); with HOXC9 [15], 12.5 upbm affinity estimate (log intensity, higher = more binding, comparable within an allelic series); in the assay with PITX2, 10.7 upbm affinity estimate (log intensity, higher = more binding, comparable within an allelic series); in the assay with HOXC9 [16] it was 12.5 upbm affinity estimate (log intensity, higher = more binding, comparable within an allelic series); in the assay with HOXA2 [26], 13.3 upbm affinity estimate (log intensity, higher = more binding, comparable within an allelic series); with HOXA4 [22] it was 13.6 upbm affinity estimate (log intensity, higher = more binding, comparable within an allelic series). Moreover, the binding signal in the assay with HOXC10 [17] is 12.1 upbm affinity estimate (log intensity, higher = more binding, comparable within an allelic series); with HOXC9 [19], 10.9 upbm affinity estimate (log intensity, higher = more binding, comparable within an allelic series); with HOXA2 [27] it was 10.9 upbm affinity estimate (log intensity, higher = more binding, comparable within an allelic series); in the assay with HOXA4 [28], 11.4 upbm affinity estimate (log intensity, higher = more binding, comparable within an allelic series); with HOXA2 [29], 12 upbm affinity estimate (log intensity, higher = more binding, comparable within an allelic series).
As to CCCGGTTC, the binding signal was 8.56 upbm affinity estimate (log intensity, higher = more binding, comparable within an allelic series) with HOXB9 [8]; 9.88 upbm affinity estimate (log intensity, higher = more binding, comparable within an allelic series) with HOXA4 [23]; 9.5 upbm affinity estimate (log intensity, higher = more binding, comparable within an allelic series) with HOXC9 [9]; 9.82 upbm affinity estimate (log intensity, higher = more binding, comparable within an allelic series) with HOXA4 [25]; 8.35 upbm affinity estimate (log intensity, higher = more binding, comparable within an allelic series) in the assay with HOXB9 [14]; 9.62 upbm affinity estimate (log intensity, higher = more binding, comparable within an allelic series) in the assay with HOXC9 [15]. Moreover, the binding signal is 9.59 upbm affinity estimate (log intensity, higher = more binding, comparable within an allelic series) with HOXC9 [16]; 9.74 upbm affinity estimate (log intensity, higher = more binding, comparable within an allelic series) with HOXA4 [22]; 8.47 upbm affinity estimate (log intensity, higher = more binding, comparable within an allelic series) with HOXB9 [18]; 9.68 upbm affinity estimate (log intensity, higher = more binding, comparable within an allelic series) with HOXC9 [19]; 9.9 upbm affinity estimate (log intensity, higher = more binding, comparable within an allelic series) in the assay with HOXA4 [28].
